Assay results reported in PubChem BioAssay (Tox21).
Where “and” joins values, the source holds several entries; their conditions need not be identical. Equal entries are not always repeated. A number with no mark means an inactive call. Entries that show only a call come without a potency. Calls of active or inactive are those of the source. Calls come from the whole dose curve; as a rule, active = well fitted curve in the direction sought with a large enough effect in the repeat runs; inconclusive = weak or mixed curves; inactive = flat fitted curve, though single readings scatter.
Tags give direction and shape of the fitted curve or compound fluorescence and quenching.

Assay: qHTS assay to test for compound auto fluorescence at 535 nm (green) in HEK293 cells (AID 720680); note: potency is the fitted concentration of half-maximal effect
Settings: green autofluorescence 485/535 nm; series mostly up to 91.3 µM; fluorescence, % of fluorescein: at the top concentration
For `Cc1cn([C@H]2C=C[C@@H](CO)O2)c(=O)[nH]c1=O`, the Potency was “inactive”.
With `O=C(O)CC(O)C(=O)O` (stereo unspecified) the Potency was “inactive”.
With `CCCCCCCCCCCC[N+](C)(C)Cc1ccccc1` the Potency was “inactive”.
In the case of `COc1ccc(C(Cl)=C(c2ccc(OC)cc2)c2ccc(OC)cc2)cc1`, the Potency was “inactive”.
With `Nc1ccc([N+](=O)[O-])cc1O` the “fluorescence, % of fluorescein” value was -0.471%.
For `O=C1NS(=O)(=O)c2ccccc21`, the Potency was “inactive”.
In the case of `CCCCNC(=O)NS(=O)(=O)c1ccc(C)cc1`, the Potency was “inactive”.
With `Nc1c(N=Nc2ccc(-c3ccc(N=Nc4cc(S(=O)(=O)O)c5ccccc5c4N)cc3)cc2)cc(S(=O)(=O)O)c2ccccc12` the Potency was “inactive”.
In the case of `O=C(Nc1ncc([N+](=O)[O-])s1)c1cccs1`, the “fluorescence, % of fluorescein” value was -0.0732% [at 46 µM].
With `CC(O)(P(=O)(O)O)P(=O)(O)O` the Potency was “inactive”.
With `CC1(C)O[C@@H]2C[C@H]3[C@@H]4CCC5=CC(=O)C=C[C@]5(C)[C@@]4(F)[C@@H](O)C[C@]3(C)[C@]2(C(=O)CO)O1` the Potency was “inactive”.
For `CC(=O)Nc1c(I)c(NC(C)=O)c(I)c(C(=O)O)c1I`, the Potency was “inactive”.
For `NC1CCCCC1`, the Potency was “inactive”.
In the case of `Cc1ncc([N+](=O)[O-])n1CCO`, the Potency was “inactive”.
With `Cc1cccc(C)c1` the Potency was “inactive”.
In the case of `CCOC(N)=O`, the Potency was “inactive”.
In the case of `O=C1OC2(c3ccccc31)c1cc(Br)c(O)c(Br)c1Oc1c2cc(Br)c(O)c1Br`, the Potency was 11.2 µM [fluorescent] (active) and 28.2 µM [fluorescent] (active).
In the case of `Cc1ccc(S(=O)(=O)O)cc1`, the Potency was “inactive”.
With `CC/C(=C(\c1ccccc1)c1ccc(OCCN(C)C)cc1)c1ccccc1` the Potency was “inactive”.
With `CC(=O)C(=O)O` the Potency was “inactive”.
In the case of `C=C(C)C(=O)OCC(C)O` (stereo unspecified), the Potency was “inactive”.
For `COc1ccc2c(c1)c(CC(=O)O)c(C)n2C(=O)c1ccc(Cl)cc1`, the Potency was “inactive”.
For `C/C=C/C=C/C(=O)O`, the Potency was “inactive”.
In the case of `Oc1ccccc1`, the Potency was “inactive”.
For `Nc1ccc(O)c([N+](=O)[O-])c1`, the “fluorescence, % of fluorescein” value was -0.349%.
With `CN1CCC[C@H]1c1cccnc1` the Potency was “inactive”.
For `CCN(CC)C(=O)c1cccc(C)c1`, the Potency was “inactive”.
For `COc1ccc(CN(CCN(C)C)c2ccccn2)cc1`, the Potency was “inactive”.
For `O=S1(=O)OC(c2ccc(O)cc2)(c2ccc(O)cc2)c2ccccc21`, the Potency was “inactive”.

Assay: qHTS assay to test for compound auto fluorescence at 460 nm (blue) in HEK293 cell free culture (AID 720681)
Settings: cell-free medium, autofluorescence 405/460 nm (blue); series mostly up to 91.3 µM; fluorescence, % of fluorescent control: at the top concentration
How it was run: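 Compounds were added to cell-free DMEM with 10% FBS and fluorescence read directly. The blue channel used 405 nm excitation and 460 nm emission, with triamterene as the reference fluorophore.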
With `Cc1cn([C@H]2C=C[C@@H](CO)O2)c(=O)[nH]c1=O` the Potency was “inactive”.
For `COc1ccc(C(Cl)=C(c2ccc(OC)cc2)c2ccc(OC)cc2)cc1`, the Potency was “inactive”.
With `Nc1ccc([N+](=O)[O-])cc1O` the “fluorescence, % of fluorescent control” value was -1.11%.
For `O=C1NS(=O)(=O)c2ccccc21`, the Potency was “inactive”.
With `CCCCNC(=O)NS(=O)(=O)c1ccc(C)cc1` the Potency was “inactive”.
For `Nc1c(N=Nc2ccc(-c3ccc(N=Nc4cc(S(=O)(=O)O)c5ccccc5c4N)cc3)cc2)cc(S(=O)(=O)O)c2ccccc12`, the Potency was “inactive”.
With `CC(=O)Nc1c(I)c(NC(C)=O)c(I)c(C(=O)O)c1I` the Potency was “inactive”.
With `Cc1ncc([N+](=O)[O-])n1CCO` the Potency was “inactive”.
With `Cc1cccc(C)c1` the Potency was “inactive”.
With `CC/C(=C(\c1ccccc1)c1ccc(OCCN(C)C)cc1)c1ccccc1` the Potency was “inactive”.
With `CC(=O)C(=O)O` the Potency was “inactive”.
In the case of `C=C(C)C(=O)OCC(C)O` (stereo unspecified), the Potency was “inactive”.
With `C/C=C/C=C/C(=O)O` the Potency was “inactive”.
For `Nc1ccc(O)c([N+](=O)[O-])c1`, the “fluorescence, % of fluorescent control” value was -0.324%.
In the case of `CN1CCC[C@H]1c1cccnc1`, the Potency was “inactive”.
For `CCN(CC)C(=O)c1cccc(C)c1`, the Potency was “inactive”.
With `COc1ccc(CN(CCN(C)C)c2ccccn2)cc1` the Potency was “inactive”.
In the case of `O=S1(=O)OC(c2ccc(O)cc2)(c2ccc(O)cc2)c2ccccc21`, the Potency was “inactive”.

Assay: qHTS assay to test for compound auto fluorescence at 535 nm (green) in HEK293 cell free culture (AID 720682); note: potency is the fitted concentration of half-maximal effect
Settings: cell-free medium, green autofluorescence 485/535 nm; series mostly up to 91.3 µM; activity change: at the top concentration
How it was run: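 Cell-free medium (DMEM, 10% FBS) receives compound or DMSO by pintool. Plate read directly at Ex 485/Em 535 nm. Signal converted to fluorescein equivalency.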
In the case of `Cc1cn([C@H]2C=C[C@@H](CO)O2)c(=O)[nH]c1=O`, the Potency was “inactive”.
For `O=C(O)CC(O)C(=O)O` (stereo unspecified), the Potency was “inactive”.
In the case of `CCCCCCCCCCCC[N+](C)(C)Cc1ccccc1`, the Potency was “inactive”.
For `COc1ccc(C(Cl)=C(c2ccc(OC)cc2)c2ccc(OC)cc2)cc1`, the Potency was “inactive”.
For `Nc1ccc([N+](=O)[O-])cc1O`, the “activity change” value was -0.314%.
For `O=C1NS(=O)(=O)c2ccccc21`, the Potency was “inactive”.
In the case of `CCCCNC(=O)NS(=O)(=O)c1ccc(C)cc1`, the Potency was “inactive”.
In the case of `Nc1c(N=Nc2ccc(-c3ccc(N=Nc4cc(S(=O)(=O)O)c5ccccc5c4N)cc3)cc2)cc(S(=O)(=O)O)c2ccccc12`, the Potency was “inactive”.
For `O=C(Nc1ncc([N+](=O)[O-])s1)c1cccs1`, the “activity change” value was -0.0541% [at 46 µM, active compounds read high].
In the case of `CC(O)(P(=O)(O)O)P(=O)(O)O`, the Potency was “inactive”.
With `CC1(C)O[C@@H]2C[C@H]3[C@@H]4CCC5=CC(=O)C=C[C@]5(C)[C@@]4(F)[C@@H](O)C[C@]3(C)[C@]2(C(=O)CO)O1` the Potency was “inactive”.
In the case of `CC(=O)Nc1c(I)c(NC(C)=O)c(I)c(C(=O)O)c1I`, the Potency was “inactive”.
For `NC1CCCCC1`, the Potency was “inactive”.
With `Cc1ncc([N+](=O)[O-])n1CCO` the Potency was “inactive”.
For `Cc1cccc(C)c1`, the Potency was “inactive”.
With `CCOC(N)=O` the Potency was “inactive”.
For `O=C1OC2(c3ccccc31)c1cc(Br)c(O)c(Br)c1Oc1c2cc(Br)c(O)c1Br`, the Potency was 11.2 µM [fluorescent] (active) and 17.8 µM [fluorescent] (active).
In the case of `Cc1ccc(S(=O)(=O)O)cc1`, the Potency was “inactive”.
For `CC/C(=C(\c1ccccc1)c1ccc(OCCN(C)C)cc1)c1ccccc1`, the Potency was “inactive”.
In the case of `CC(=O)C(=O)O`, the Potency was “inactive”.
For `C=C(C)C(=O)OCC(C)O` (stereo unspecified), the Potency was “inactive”.
In the case of `COc1ccc2c(c1)c(CC(=O)O)c(C)n2C(=O)c1ccc(Cl)cc1`, the Potency was “inactive”.
For `C/C=C/C=C/C(=O)O`, the Potency was “inactive”.
For `Oc1ccccc1`, the Potency was “inactive”.
With `Nc1ccc(O)c([N+](=O)[O-])c1` the “activity change” value was -0.436%.
For `CN1CCC[C@H]1c1cccnc1`, the Potency was “inactive”.
In the case of `CCN(CC)C(=O)c1cccc(C)c1`, the Potency was “inactive”.
In the case of `COc1ccc(CN(CCN(C)C)c2ccccn2)cc1`, the Potency was “inactive”.
With `O=S1(=O)OC(c2ccc(O)cc2)(c2ccc(O)cc2)c2ccccc21` the Potency was “inactive”.
